TbPYK inhibitor – T. brucei pyruvate kinase inhibition; Q57TT1; TbPYK enzyme, Kinase-Glo Plus ATP luminescence, 45 min; Potency, µM (highest dose often 76.8 µM), without a hit: top-dose activity, negative = inhibition, hits mostly inhibitors; 410,000 tested, 0.12% active; AID 624173; note: % is set by controls: 0 for no effect and ±100 for the full control effect; nearly all actives have a fitted effect of over 50% in size
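TbPYK + substrate in 50 mM TEA pH 7.2, 100 mM KCl, 10 mM MgCl2, 0.05% BSA, 0.01% Tween-20; cpd pinned; ADP 130 uM final; 45 min RT; Kinase-Glo Plus 10 min; luminescence endpoint.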
RE007 growth inh – less growth of the S. pombe RE007 Vpr strain. AID 651644. 360,000 tested, 0.21% active. S. pombe RE007 Vpr strain, BacTiter-Glo ATP luminescence, 24 h. Potency, µM (top dose mostly 92.2 µM), for inactives: at the highest dose activity change, negative = less growth, most hits filed as inhibitors; active = well fitted falling curve with a large enough effect; inconclusive = small, poorly fitted or top-dose-only effect; inactive = no such curve, though single readings can be large or run the other way; note: % is set by controls: 0 for no effect and ±100 for the full control effect; nearly all actives have a fitted effect of over 50% in size
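Fission yeast strain RE007, carrying one chromosomally integrated HIV-1 vpr copy, was seeded at OD 0.01 in PMG+AL medium with 23 nL pinned compound. After 24 h at 30 °C and 99% humidity, viability was read by BacTiter-Glo luminescence.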
Sm TGR inh – inhibitors of Schistosoma mansoni thioredoxin glutathione reductase | Potency, µM (top dose mostly 114 µM), inactives show top-dose activity change, negative = inhibition, most hits filed as inhibitors | Q962Y6 | 360,000 tested, 3% active | purified TGR, DTNB reduction, TNB absorbance 405 nm; note: % is set by controls: 0 for no effect and ±100 for the full control effect; nearly all actives have a fitted effect of over 60% in size
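TGR 20 nM + NADPH 100 uM (dispensed conc.), cpd preinc 15 min RT; start with NADPH (500 uM addition) then DTNB (15 mM addition). Kinetic TNB absorbance, 405 nm filter. Four-parameter Hill fit across titration.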
AmpC detergent – AmpC beta-lactamase inhibition with detergent present | AmpC hydrolysis of nitrocefin, absorbance 480 nm, 0.01% Triton | Potency, µM (titrated, usually from 114 µM), for inactives: at the top dose activity change, negative = inhibition, hits mostly inhibitors | 370,000 tested, 0.041% active | AID 485294;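 note: 0% = no-compound wells and -100% = no-enzyme wells; nearly all actives have a fitted effect of over 25% in size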
Target sequence (P00811 whole entry, looked up): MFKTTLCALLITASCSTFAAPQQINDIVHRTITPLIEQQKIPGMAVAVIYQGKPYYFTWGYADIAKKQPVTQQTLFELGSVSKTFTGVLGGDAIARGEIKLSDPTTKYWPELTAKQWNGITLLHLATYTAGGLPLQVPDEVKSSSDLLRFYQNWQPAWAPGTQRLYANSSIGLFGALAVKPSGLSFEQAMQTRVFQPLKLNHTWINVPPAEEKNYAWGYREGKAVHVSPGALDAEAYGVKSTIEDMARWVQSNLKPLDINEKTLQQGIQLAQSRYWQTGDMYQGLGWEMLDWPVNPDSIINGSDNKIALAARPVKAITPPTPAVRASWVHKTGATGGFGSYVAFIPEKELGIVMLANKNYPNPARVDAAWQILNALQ
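20 mM phosphate pH 7.0 + 0.01% (detergent screen) or 0.0001% Triton X-100; 5.3 nM AmpC reagent; cpd preinc 15 min RT; nitrocefin (800 uM stock) to start; A480 q20 s × 4 min; Activity was normalised to no-enzyme and no-compound control wells.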
AmpC no deterg – inhibitors of E. coli AmpC beta-lactamase without detergent; AmpC nitrocefin hydrolysis, absorbance 480 nm, 0.0001% Triton; Potency, µM (top dose mostly 57.1 µM), inactives show top-dose activity change, negative = inhibition, hits mostly inhibitors; 330,000 tested, 0.52% active;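 note: plate controls were no compound for no effect and no enzyme for full effect; nearly all actives have a fitted effect of over 20% in size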
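AmpC (5.3 nM in the dispensed reagent) in 20 mM phosphate pH 7.0 with 0.01% (detergent screen) or 0.0001% Triton X-100 was preincubated with compounds for 15 min at room temperature. Nitrocefin was then added from an 800 uM solution, and hydrolysis was followed at 480 nm.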
SARS PLP yeast – inhibitors of SARS-CoV papain-like protease in yeast | S. cerevisiae expressing SARS-CoV PLpro, growth rescue | Potency, µM (highest dose often 32.9 µM), for inactives: at the highest dose activity, positive = growth rescue, actives largely listed as activators | 330,000 tested, 0.19% active | AID 485353; calls by dose curve; note: 0% is about no effect; nearly all actives have a fitted effect of over 55% in size
An asterisk follows results filed as active; ? = inconclusive; / = not tested or not shown; [ ] = another dose, or the depositor's remark. The list is not random: actives were taken first. Their share in the collection is about 3.3%. Unless noted, calls come from the whole dose curve; as a rule, active = well fitted curve in the direction sought with a large enough effect; inconclusive = small, poorly fitted or top-dose-only effect, or another doubt; inactive = no such curve, though single readings can be large; an effect the other way counts as inactive or inconclusive. Potency is the fitted concentration of half-maximal effect.

SMILES | TbPYK inhibitor | RE007 growth inh | Sm TGR inh | AmpC detergent | AmpC no deterg | SARS PLP yeast
Cc1ccc(-n2nc(C)c3c(C(=O)NCc4ccc(F)cc4)cc(C)nc32)cc1 | 9% | / | 9% | 14% | / | /
O=C(O)CN1C(=O)/C(=C/c2ccc(N3CCCCC3)o2)SC1=S | ? | -11% | 2.8µM* | 1% | -31% | 6%
Nc1c(C(=O)Nc2ccc(F)cc2)sc2nc(-c3ccco3)ccc12 | 3% | ? | ? | -2% | ? | -3%
Oc1ccc(CN2CCN(Cc3ccccc3)CC2)c2cccnc12 | -9% | 18% | 10% | -5% | -16% | -3%
CN1/C(=C/c2cc[n+](C)c3ccccc23)C=Cc2ccccc21 | -25% | 10µM* | -31% | ? | -15% | -3%
COc1c(O)c(=O)n2c3ccccc3c3ccnc1c32 | 0% | -20% | 4µM* | -8% | -3% | 1%
COc1ccc(S(=O)(=O)N(CC(=O)Nc2cc(C)cc(C)c2)c2ccc(Cl)cc2)cc1 | 6% | / | -5% | -3% | / | /
CC[C@@H](C)[C@H](NC(=O)OCc1ccccc1)c1nnc([C@@H](NC(=O)OCc2ccccc2)[C@@H](C)CC)o1 | 4% | 7% | 11% | -6% | -32% | 0%
COC(=O)CSc1nc(-c2ccccc2)cc(-c2ccco2)c1C#N | 0% | -4% | 32µM* | -1% | -48% | 0%
Cc1ccc(C)c(N(CC(=O)NCCSCc2ccco2)S(C)(=O)=O)c1 | -19% | 5% | 20µM* | ? | 70% | -8%
COc1cc(-n2c(-c3ccccc3)n[nH]c2=S)c(OC)cc1Cl | 3.5µM* | 7% | 1% | -6% | -30% | 2%
Nc1ccc(-c2c3ccc(=O)cc-3oc3cc(O)ccc23)cc1C(=O)O | -5% | -6% | ? | ? | -30% | 1%
CC(C)CCNC(=O)c1cnn2c(C(F)(F)F)cc(-c3ccco3)nc12 | -27% | -1% | 20µM* | 3% | -6% | -9%
CN(C)c1cccc2c(C=C(C#N)C#N)ccc(N(C)C)c12 | ? | -6% | 25µM* | -13% | -7% | -13%
CN(C)CCCN(C(=O)c1ccc2c(c1)OCCO2)c1nc2ccccc2s1 | 2% | / | 0% | 19% | / | /
CCOc1ccc2oc(=O)cc(CN3CCN(C(=O)c4ccc(Cl)cc4)CC3)c2c1 | 4% | / | -7% | -7% | / | /
O=C1C=CC(=O)N1c1ccc(-c2nc3ccccc3o2)cc1 | 11µM* | 6.3µM* | / | / | / | /
COc1cc(NC(=O)C2CCN(S(=O)(=O)c3ccc4c(c3)CCCC(=O)N4)CC2)cc(OC)c1 | 1% | / | -2% | 2% | / | /
Cc1nc(NC(=O)c2ccccc2)sc1C1(C)CC(c2c(Cl)cccc2Cl)=NO1 (stereo not given) | 4% | -4% | 32µM* | 9% | -30% | -3%
Cc1cccc(CS(=O)(=O)Cc2ccc(C(=O)NCc3ccc(Cl)cc3)o2)c1 | -2% | / | 3% | 4% | / | /
CS(=O)(=O)c1ccc2c(c1)sc1nc(=O)c(/C=C3/C=CC(=O)C(O)=C3)c(N)n12 | -14% | -16% | 45µM* | 2% | -52% | 0%
O=C(Nc1ccc2oc(-c3cccnc3)nc2c1)c1ccc(-c2cccc(OC(F)(F)F)c2)o1 | -13% | / | 10µM* | 34% | / | /
COc1ccc(C(=O)NC(c2ccccc2Cl)c2cc(Cl)c3cccnc3c2O)cc1 (stereo not given) | 0% | / | 4% | -1% | / | /
Cc1ccc(Sc2cc(C(=O)NCCN(C)C)c3ccccc3n2)cc1 | 4% | -5% | -21% | -10% | 34% | -3%
C(=N\n1cnc2ccccc21)/c1cccnc1 | 0% | 11% | 5% | 4% | -13% | 10%
SMILES | TbPYK inhibitor | RE007 growth inh | Sm TGR inh | AmpC detergent | AmpC no deterg | SARS PLP yeast
COc1cccc(C(C[N+](=O)[O-])c2c(C)[nH]n(-c3ccccc3)c2=O)c1 (stereo not given) | -7% | ? | 35µM* | -12% | -42% | -72%
Cc1[nH]c2ccc(-c3n[nH]c(=S)n3Cc3ccccc3)cc2c1C | ? | -4% | 5% | -1% | 11µM* | 2%
COC(=O)c1c(C)oc2c1cc(NS(=O)(=O)c1ccc(C(=O)O)cc1)c1ccccc12 | -14% | -2% | 50µM* | -12% | -51% | 0%
Cc1ccc(/C=C/C(=O)N2CC(C)CC(C)C2)o1 (stereo not given) | ? | ? | 2.8µM* | -10% | -2% | -11%
CC(C)(C)CN1CCNC[C@H]1Cc1cccc2ccccc12 | -3% | -13% | 22µM* | ? | 0% | -2%
Cc1sc2c3ccsc3ccc2[n+]1C | 8.9µM* | -12% | 6% | ? | 83% | -25%
Cc1ccc2c(c1)C(=C(C#N)C#N)C(=O)N2CCN1CCOCC1 | 1% | -9% | 3.2µM* | -4% | 14% | -4%
C[C@](N)(Cc1ccc(O)c(O)c1)C(=O)O | -7% | 7%[18.4 µM] | 22µM* | ? | ? | 3%
CC(C)C[C@H](N)c1nnc(S(=O)(=O)Cc2cccc(F)c2)o1 | -11% | -3% | ? | 3.5µM* | 4.5µM* | -26%
COc1ccc(CNc2cccc3[nH]c(C(F)(F)F)nc23)cc1OC | -23% | / | 20µM* | 3% | -11% | 0%
CNc1oc(Cc2ccccc2)nc1S(=O)(=O)c1ccc(Cl)cc1 | -2% | -1% | 13µM* | -12% | -27% | 3%
CS(=O)(=O)NCCSCc1ccco1 | -4% | 4% | 20µM* | -11% | -23% | 0%
CCc1ccccc1NC(=O)CSc1ncc(S(=O)(=O)c2ccccc2)c(N)n1 | -9% | / | 8% | 0% | / | /
CCOC(=O)COc1ccc(C)cc1C(=O)c1ccn2nc(-c3ccc(C)cc3)cc2n1 | 1% | / | 1% | 2% | / | /
CCc1nnc(NS(=O)(=O)c2ccc(NC(=S)NC(=O)c3ccncc3)cc2)s1 | 3% | -8% | 20µM* | -1% | -10% | 2%
Cc1cc(OC(=O)c2ccc(Cl)cc2Cl)nc(C)n1 | / | 6%[3.69 µM] | 56µM* | -3% | -11% | 2%
O=C(Cn1cc(S(=O)(=O)Cc2cccc(Cl)c2)c2ccccc21)NCc1ccccc1Cl | 2%[15.4 µM] | / | 1% | -5% | / | /
Cc1ccc(Cn2ccsc2=NC(=O)CCl)cc1 | 1% | 26% | 14µM* | 6% | -1% | -1%
COc1ccc(OC)c(C2CC(=O)N3CN(c4cccc(Cl)c4)CSC3=C2C#N)c1 (stereo not given) | ? | -11% | 50µM* | ? | -45% | 2%
NS(=O)(=O)c1ccc(NC(=O)/C=C/c2ccco2)cc1 | -2% | -11% | 6.3µM* | -14% | -29% | 0%

Screens from PubChem BioAssay.
